Results filed as inconclusive are left out. Calls of active or inactive are those of the source. Unless noted, calls come from the whole dose curve; as a rule, active = well fitted curve in the direction sought with a large enough effect in the repeat runs; inconclusive = weak or mixed curves; inactive = no such curve, though single readings can be large; an effect the other way counts as inactive or inconclusive.
How the values were obtained:
[1] = qHTS assay to identify small molecule that activate the aryl hydrocarbon receptor (AhR) signaling pathway - cell viability counter screen (AID 743086); note: nearly all actives have a fitted effect of over 45% in size; note: potency is the fitted concentration of half-maximal effect
Method in brief: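 Cytotoxicity counter screen: CellTiter-Fluor signal (30 min, 37 C) in 4000 HepG2 cells/well carrying the DRE-luciferase reporter, following 24 h compound exposure at 37 C.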

[2] = qHTS assay to identify small molecule antagonists of the peroxisome proliferator-activated receptor gamma (PPARg) signaling pathway - cell viability counter screen (AID 743194); note: nearly all actives have a fitted effect of over 55% in size
Method in brief: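 Viability was measured as CellTiter-Glo luminescence in GeneBLAzer PPARg UAS-bla HEK293H cells. These cells had been exposed 17 h at 37 C to compounds together with rosiglitazone at 50 nM final, with the beta-lactamase readout taken in the same wells.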

[3] = qHTS assay for small molecule agonists of the antioxidant response element (ARE) signaling pathway (AID 743202; active = well fitted activation curve with a large enough effect in the signal ratio in the repeat runs, not every such curve was filed as active; the % refers to the signal ratio; note: potency is the fitted concentration of half-maximal effect)
Method in brief: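 An ARE-responsive beta-lactamase gene stably integrated in HepG2 cells serves as reporter. After 5 h plating and 16 h compound incubation at 37 C, fluorescence of the B/G FRET substrate was measured.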

[4] = qHTS assay for small molecule agonists of the antioxidant response element (ARE) signaling pathway - cell viability counter screen (AID 743203; calls by dose curve; note: nearly all actives have a fitted effect of over 55% in size)
Method in brief: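 CellSensor ARE-bla HepG2 cells, 2,000 per well, rested 5 hrs at 37C/5% CO2, then exposed to compound in DMSO for 16 hrs; viability read as CellTiter-Glo luminescence after 30 min at room temperature, in the reporter wells.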

[5] = qHTS assay for small molecule activators of the heat shock response signaling pathway - cell viability counter screen (AID 743209); note: nearly all actives have a fitted effect of over 50% in size
Method in brief: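 CellSensor HSE-bla HeLa cells, plated overnight at 37 C/5% CO2, were exposed to compounds in DMSO for 5 h at 37 C. Viability was then read in the same wells by CellTiter-Glo luminescence after 30 min at room temperature.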

[6] = qHTS assay for small molecule activators of the heat shock response signaling pathway (AID 743210; active = well fitted activation curve with a large enough effect in the signal ratio in the repeat runs, with a control signal flat, not every such curve was filed as active; the % refers to the signal ratio;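 note: HeLa cells with beta-lactamase reporter driven by heat shock elements; series mostly up to about 63 µM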)
Method in brief: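 In HSE-bla HeLa cells, 5 h compound incubation (37 C) precedes addition of LiveBLAzer B/G substrate; after 2.5 h at room temperature, fluorescence intensity indicates reporter induction.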

[7] = qHTS assay to identify small molecule agonists of the peroxisome proliferator-activated receptor delta (PPARd) signaling pathway - cell viability counter screen (AID 743211); note: nearly all actives have a fitted effect of over 55% in size; note: potency is the fitted concentration of half-maximal effect
Method in brief: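 Tox21 library compounds, delivered in DMSO, were incubated 17 h with PPARd-bla HEK293H cells; cytotoxicity was taken from CellTiter-Glo luminescence read 30 min after reagent addition.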

[8] = target: Peroxisome proliferator-activated receptor delta (Homo sapiens) (UniProt Q03181); test: qHTS assay to identify small molecule agonists of the peroxisome proliferator-activated receptor delta (PPARd) signaling pathway (AID 743212; calls by dose curve)
Method in brief: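 HEK293H UAS-bla reporter cells, human PPARd system; compounds delivered in DMSO after 5 h plating, then at 37 C. Beta-lactamase FRET read, 2 h RT substrate step.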

[9] = qHTS assay to identify small molecule antagonists of the peroxisome proliferator-activated receptor delta (PPARd) signaling pathway - cell viability counter screen (AID 743213); note: nearly all actives have a fitted effect of over 50% in size
Method in brief: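 Cytotoxicity counter screen: CellTiter-Glo luminescence read 30 min after addition, in the same wells as the reporter assay. There, PPARd UAS-bla HEK293H cells (3000/well) were treated 17 h at 37 C with compound and 300 nM L165041.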

[10] = target: Peroxisome proliferator-activated receptor delta (Homo sapiens) (UniProt Q03181); test: qHTS assay to identify small molecule antagonists of the peroxisome proliferator-activated receptor delta (PPARd) signaling pathway (AID 743215; active = well fitted inhibition curve with a large enough effect in the signal ratio in the repeat runs, not every such curve was filed as active; the % refers to the signal ratio;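 note: cells stimulated with agonist L165041 at 300 nM final during compound exposure; series mostly up to about 62 µM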)
Method in brief: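 PPARd UAS-bla HEK293H cells were pre-incubated 5 h at 37 C, then given test compounds in DMSO plus agonist L165041 (300 nM final). After 17 h at 37 C, beta-lactamase FRET substrate was added; fluorescence read after 2 h at room temperature.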

[11] = qHTS assay to identify small molecule antagonists of the farnesoid-X-receptor (FXR) signaling pathway - cell viability counter screen (AID 743221; active = well fitted cell-killing curve with a large enough effect in the repeat runs, not every such curve was filed as active; note: nearly all actives have a fitted effect of over 50% in size)
Method in brief: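 Cytotoxicity is taken from ATP luminescence (CellTiter-Glo, 30 min, room temperature) in FXR-bla HEK 293T cells previously incubated 16 h at 37 C with compound and chenodeoxycholic acid at 50 uM final.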

[12] = target: Vitamin D3 receptor (Homo sapiens) (UniProt P11473); test: qHTS assay to identify small molecule agonists of the vitamin D receptor (VDR) signaling pathway (AID 743222; calls by dose curve)
Method in brief: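 VDR-bla cells were plated 4 h at 37C/5% CO2, then exposed to compounds in DMSO for 16 h. After LiveBLAzer B/G FRET substrate addition and 2 h at room temperature, beta-lactamase reporter fluorescence was read.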

[13] = target: Vitamin D3 receptor (Homo sapiens) (UniProt P11473); test: qHTS assay to identify small molecule antagonists of the vitamin D receptor (VDR) signaling pathway (AID 743223; active = well fitted inhibition curve with a large enough effect in the signal ratio in the repeat runs, not every such curve was filed as active; the % refers to the signal ratio)
Method in brief: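 Quantitative HTS in VDR-bla reporter cells stimulated with 1alpha,25-dihydroxyvitamin D3, 3 nM final. Compound exposure 16 h, 37C, 5% CO2. Read-out: beta-lactamase FRET substrate fluorescence, 2 h RT.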

[14] = qHTS assay to identify small molecule agonists of the vitamin D receptor (VDR) signaling pathway - cell viability counter screen (AID 743224); note: series mostly up to about 63 µM; nearly all actives have a fitted effect of over 50% in size
Method in brief: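 VDR-bla cells were preincubated 4 h at 37C/5% CO2, then exposed to compounds for 16 h. After the 2 h room-temperature bla FRET read, CellTiter-Glo was added to the same wells and luminescence read after 30 min.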

[15] = qHTS assay to identify small molecule agonists of the farnesoid-X-receptor (FXR) signaling pathway - cell viability counter screen (AID 743218); note: nearly all actives have a fitted effect of over 45% in size
Method in brief: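 FXR-UAS-bla HEK 293T cells, plated 5 h at 37 C, were exposed to compounds for 16 h at 37 C. CellTiter-Glo was then added to the same wells as the bla readout; luminescence read after 30 min at room temperature.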

[16] = target: Bile acid receptor (Homo sapiens) (UniProt Q96RI1); test: qHTS assay to identify small molecule agonists of the farnesoid-X-receptor (FXR) signaling pathway (AID 743220; active = well fitted activation curve with a large enough effect in the signal ratio in the repeat runs, not every such curve was filed as active; the % refers to the signal ratio)
Method in brief: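 Beta-lactamase reporter under UAS control in GeneBLAzer FXR HEK 293T cells (5000/well) measured with LiveBLAzer FRET substrate after 2 h at room temperature. Compound exposure lasted 16 h at 37C.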

[17] = target: Bile acid receptor (Homo sapiens) (UniProt Q96RI1); test: qHTS assay to identify small molecule antagonists of the farnesoid-X-receptor (FXR) signaling pathway (AID 743217; active = well fitted inhibition curve with a large enough effect in the signal ratio in the repeat runs, not every such curve was filed as active; the % refers to the signal ratio)
Method in brief: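 FXR-UAS-bla HEK 293T cells pre-incubated 5 h at 37 °C, then exposed to compounds with chenodeoxycholic acid (50 uM final) for 16 h at 37 °C. Beta-lactamase reporter read by LiveBLAzer B/G FRET substrate fluorescence after 2 h at room temperature.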

[18] = target: Peroxisome proliferator-activated receptor gamma (Homo sapiens) (UniProt P37231); test: qHTS assay to identify small molecule antagonists of the peroxisome proliferator-activated receptor gamma (PPARg) signaling pathway (AID 743191; calls by dose curve; note: nearly all actives have a fitted effect of over 30% in size; note: potency is the fitted concentration of half-maximal effect)
Method in brief: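 Beta-lactamase reporter under UAS control in HEK293H PPARg-bla cells; compound treatment 17 h at 37C. Read-out: fluorescence intensity after 1 h room-temperature incubation with LiveBLAzer B/G FRET substrate.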

[19] = target: Peroxisome proliferator-activated receptor gamma (Homo sapiens) (UniProt P37231); test: qHTS assay to identify small molecule agonists of the peroxisome proliferator-activated receptor gamma (PPARg) signaling pathway (AID 743094; active = well fitted activation curve with a large enough effect in the signal ratio in the repeat runs, not every such curve was filed as active; the % refers to the signal ratio)
Method in brief: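 GeneBLAzer PPARg UAS-bla HEK293H cells carrying a stably integrated beta-lactamase reporter were pre-incubated 5 h at 37C, then exposed to compounds in DMSO for 17 h at 37C; LiveBLAzer B/G FRET substrate was added for 1 h at room temperature and fluorescence read.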

Measured: Potency

Peroxisome proliferator-activated receptor delta (Homo sapiens), sequence (Q03181 whole entry, looked up): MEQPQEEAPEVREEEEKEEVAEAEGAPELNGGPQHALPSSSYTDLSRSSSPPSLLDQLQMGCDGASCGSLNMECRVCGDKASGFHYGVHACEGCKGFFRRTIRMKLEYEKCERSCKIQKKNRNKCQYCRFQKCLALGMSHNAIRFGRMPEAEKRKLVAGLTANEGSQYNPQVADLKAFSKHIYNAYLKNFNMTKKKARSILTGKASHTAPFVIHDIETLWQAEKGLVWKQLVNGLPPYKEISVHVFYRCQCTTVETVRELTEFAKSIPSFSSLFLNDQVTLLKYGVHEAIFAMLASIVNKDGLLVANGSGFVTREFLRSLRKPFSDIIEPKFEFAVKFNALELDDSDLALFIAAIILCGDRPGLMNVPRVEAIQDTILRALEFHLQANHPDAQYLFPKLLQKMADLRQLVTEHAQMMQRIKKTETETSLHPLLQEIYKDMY
Vitamin D3 receptor (Homo sapiens), sequence (P11473 whole entry, looked up): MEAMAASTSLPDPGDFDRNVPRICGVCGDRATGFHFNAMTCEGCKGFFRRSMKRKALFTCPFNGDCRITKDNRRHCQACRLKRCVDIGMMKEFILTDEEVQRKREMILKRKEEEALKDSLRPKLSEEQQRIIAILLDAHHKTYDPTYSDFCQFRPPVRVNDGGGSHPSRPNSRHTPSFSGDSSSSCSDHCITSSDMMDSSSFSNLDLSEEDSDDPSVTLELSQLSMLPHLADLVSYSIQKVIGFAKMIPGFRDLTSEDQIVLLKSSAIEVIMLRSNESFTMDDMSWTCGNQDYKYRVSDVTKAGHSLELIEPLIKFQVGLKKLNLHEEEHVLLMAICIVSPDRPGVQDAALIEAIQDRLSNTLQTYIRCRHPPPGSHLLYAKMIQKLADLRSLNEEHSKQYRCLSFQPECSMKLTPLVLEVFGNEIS
Peroxisome proliferator-activated receptor gamma (Homo sapiens), sequence (P37231 whole entry, looked up): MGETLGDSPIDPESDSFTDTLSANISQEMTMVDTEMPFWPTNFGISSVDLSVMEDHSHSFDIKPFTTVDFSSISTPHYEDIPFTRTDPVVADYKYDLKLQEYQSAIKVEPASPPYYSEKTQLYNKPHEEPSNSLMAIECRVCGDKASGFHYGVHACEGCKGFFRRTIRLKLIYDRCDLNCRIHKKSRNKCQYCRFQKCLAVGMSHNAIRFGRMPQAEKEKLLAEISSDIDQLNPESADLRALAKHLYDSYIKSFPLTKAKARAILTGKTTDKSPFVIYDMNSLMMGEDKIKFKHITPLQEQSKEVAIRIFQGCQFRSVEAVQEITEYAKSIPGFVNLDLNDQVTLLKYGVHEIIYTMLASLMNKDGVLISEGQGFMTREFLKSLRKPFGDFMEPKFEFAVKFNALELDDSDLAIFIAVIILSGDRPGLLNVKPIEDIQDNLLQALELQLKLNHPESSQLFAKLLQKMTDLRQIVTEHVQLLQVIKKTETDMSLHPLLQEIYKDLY
Bile acid receptor (Homo sapiens), sequence (Q96RI1 whole entry, looked up): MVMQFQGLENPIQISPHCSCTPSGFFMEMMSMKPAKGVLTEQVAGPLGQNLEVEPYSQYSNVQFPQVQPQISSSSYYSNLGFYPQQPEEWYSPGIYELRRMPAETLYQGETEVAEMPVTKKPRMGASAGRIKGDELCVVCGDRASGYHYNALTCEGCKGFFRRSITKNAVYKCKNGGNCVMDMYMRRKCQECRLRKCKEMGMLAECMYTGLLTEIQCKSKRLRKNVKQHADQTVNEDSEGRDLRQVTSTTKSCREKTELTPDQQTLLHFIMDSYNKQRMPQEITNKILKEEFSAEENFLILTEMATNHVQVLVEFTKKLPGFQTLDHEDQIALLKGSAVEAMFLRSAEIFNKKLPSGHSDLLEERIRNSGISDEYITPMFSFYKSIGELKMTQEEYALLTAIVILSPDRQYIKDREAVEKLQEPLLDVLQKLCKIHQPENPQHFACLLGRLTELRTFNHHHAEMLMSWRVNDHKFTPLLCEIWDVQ

CCCCCCOC(=O)CCCCCCCC(=O)OCCCCCC
inactive: [1] | [2] | [3] | [4] | [5] | [6] | [7] | [8] | [9] | [10] | [11] | [12] | [13] | [14]

Nc1c(I)cc(I)c(C(=O)N(CCC(=O)O)c2ccccc2)c1I
inactive: [2] | [3] | [4] | [5] | [6] | [7] | [8] | [9] | [10] | [15] | [16] | [11] | [12] | [13]

O=C(C(=O)c1ccccc1)c1ccccc1
inactive: [1] | [2] | [4] | [5] | [6] | [7] | [9] | [11] | [12] | [14]

CCOCCn1c(C2CCN(CCc3ccc(C(C)(C)C(=O)O)cc3)CC2)nc2ccccc21
inactive: [2] | [3] | [5] | [6] | [7] | [8] | [17] | [15] | [16] | [11] | [12] | [14]

C=CC(C)(C)CC(=O)OC
inactive: [1] | [2] | [3] | [4] | [5] | [6] | [7] | [8] | [9] | [10] | [17] | [15] | [11] | [12] | [13] | [14]

O=C(c1ccc(O)cc1)c1ccc(Cl)cc1
inactive: [1] | [2] | [4] | [5] | [6] | [7] | [9] | [15] | [16] | [11] | [12] | [14]

O=C(/C=C/c1ccccc1)OCCCc1ccccc1
inactive: [1] | [2] | [4] | [5] | [6] | [7] | [8] | [9] | [10] | [11] | [12] | [13] | [14]

CO[C@@]12[C@H](COC(N)=O)C3=C(C(=O)C(C)=C(N)C3=O)N1C[C@@H]1N[C@@H]12
inactive: [6] | [7] | [8] | [9] | [15] | [16] | [11]
active: [1] 29.8 µM

CCCCCCCCCCOS(=O)(=O)O
inactive: [1] | [2] | [4] | [5] | [6] | [7] | [9] | [17] | [16] | [11] | [13] | [14]

COc1ccc([C@@H]2Sc3ccccc3NC(=O)[C@@H]2O)cc1
inactive: [2] | [3] | [4] | [5] | [6] | [7] | [8] | [10] | [15] | [11] | [12] | [14]

c1cc[c]([Bi]([c]2ccccc2)[c]2ccccc2)cc1
inactive: [1] | [2] | [4] | [5] | [7] | [8] | [9] | [15] | [11] | [12] | [14]

CN1Cc2cc(C(=O)N3CCC(C4CCNCC4)CC3)ccc2N[C@@H](CC(=O)O)C1=O
inactive: [18] | [2] | [4] | [5] | [6] | [7] | [8] | [9] | [15] | [11] | [14]

CC(=O)N(c1onc(C)c1C)S(=O)(=O)c1ccc(N)cc1
inactive: [2] | [3] | [4] | [5] | [6] | [7] | [17] | [15] | [16] | [11] | [12] | [14]

Cc1ccc(Nc2nccc(N(C)c3ccc4c(C)n(C)nc4c3)n2)cc1S(N)(=O)=O
active: [1] 23.7 µM | [18] 26.6 µM
inactive: [4] | [5] | [6] | [7] | [15] | [11] | [12] | [14]

COc1cc2c(cc1OC)-c1cc(=Nc3c(C)cc(C)cc3C)n(C)c(=O)n1CC2
active: [1] 29.8 µM | [18] 13.3 µM
inactive: [5] | [15] | [11]

C[N+](C)(C)CCOC(N)=O
inactive: [1] | [2] | [3] | [4] | [5] | [6] | [7] | [8] | [9] | [17] | [15] | [16] | [11] | [12] | [13] | [14]

O=C(OCCOCCO)c1ccccc1Nc1cccc(C(F)(F)F)c1
inactive: [19] | [2] | [4] | [5] | [6] | [7] | [8] | [9] | [10] | [11] | [12] | [14]

CNC(=O)N(c1ccccc1)c1ccccc1
inactive: [1] | [2] | [4] | [5] | [6] | [7] | [9] | [15] | [11] | [14]

COC(=O)c1cc(Cl)ccc1NS(=O)(=O)C(F)(F)F
inactive: [18] | [2] | [3] | [4] | [5] | [6] | [7] | [9] | [17] | [15] | [16] | [11]

CC(N)CN (stereo not drawn)
inactive: [1] | [2] | [3] | [4] | [5] | [7] | [8] | [9] | [15] | [16] | [11] | [13] | [14]

C(=C\c1ccccc1)/CN1CCN(C(c2ccccc2)c2ccccc2)CC1
active: [7] 29.8 µM
inactive: [1] | [4] | [5] | [16] | [11] | [12] | [13]

CCOC(=O)N1CCC(n2c(=O)[nH]c3cc(Cl)ccc32)CC1
inactive: [18] | [2] | [4] | [6] | [7] | [9] | [15] | [11] | [14]
active: [3] 6.68 µM

Source: PubChem BioAssay (Tox21)
